aSyn UTR act: Activators via SNCA 5'UTR binding, MLPCN; alpha-synuclein 5'UTR reporter, activators screen; activity score, % (tested at 7.5 µM), hits read low; 7.1% of 300,000 active; in the data active = activity score below about -60%
An asterisk follows results filed as active. Not all results are given here.

SMILES | aSyn UTR act
CCC(=O)n1nc(-c2ccc(Cl)cc2)nc1SC | -104*
c1ccc(Nc2cccc(Nc3ccccc3)c2)cc1 | -86*
O=C(NCCCO)c1cc2c(cn1)[nH]c1ccccc12 | -104*
COc1ccc(C(=O)Nc2cccc(C(=O)N/N=C/c3ccc(OC)cc3OC)c2)cc1 | 83
Cc1nn(C)c(C)c1CNC(=O)Nc1cccc(Cl)c1 | -106*
Cc1ccccc1C(=O)Nc1cccc(-c2ccc(N3CCOCC3)nn2)c1 | -65*
O=[N+]([O-])c1nn(-c2ccc3c(c2)OCCO3)n(O)c1=NC1CCCCCC1 | -91*
CCCc1cc2c(cc1NC(=O)c1ccc(C(C)(C)C)cc1)OCO2 | -74*
Cc1c(C)n(CCc2ccccc2)c2ncnc(NCCO)c12 | -146*
O=c1[nH]c2ccccc2nc1/C=C/c1ccccc1 | -165*
CC(Cc1cccs1)NC(=O)c1cccs1 (stereo unspecified) | -80*
COc1cc(CNC(C)c2ccccc2)cc(Br)c1OCc1ccc(F)cc1 (stereo unspecified) | 59
CNC[C@@H](CC1CCCCC1)NC[C@H](CC(C)C)NCCc1cccc(C(F)(F)F)c1 | 122
Cc1ccc(C)c(-c2nnc(NC(=O)c3ccc([N+](=O)[O-])o3)o2)c1 | -63*
c1ccc(-n2ncc3c(NCc4ccccn4)ncnc32)cc1 | -69*
COc1cc(-c2ccccc2)nc(N)n1 | -117*
CCCCN(C(=O)NC(=O)Nc1nc2ccc(OC)cc2s1)S(C)(=O)=O | -83*
COc1ccc(-c2ccc(OC)cc2)cc1 | -120*
CC(C)(C)c1ccc(-c2nc(N)nc(N)n2)cc1 | -89*
c1ccc(Nc2ncnc3c2oc2ccccc23)cc1 | -139*
c1cn2cc(-c3ccc4c(c3)OCO4)nc2s1 | -137*
O=C(CSC(=S)N1CCOCC1)Nc1nc(=O)c2ccccc2s1 | -85*
CCCN1CCC(=O)N([C@H](CSc2ccccc2)CC(C)C)CC1 | -100*
COC(=O)c1ccsc1NC(=O)CCc1ccccc1 | -109*
CC1CN(Cc2csc(-c3ccc(Cl)cc3)n2)CC(C)O1 (stereo unspecified) | -105*
SMILES | aSyn UTR act
CCCc1nn(C)c(C(=O)Nc2ccc3ccccc3c2)c1Cl | -204*
N#C/C(=C\c1ccc(O)cc1)c1nc2ccccc2o1 | -120*
Cn1ccsc1=NC(=O)c1ccc(CS(C)(=O)=O)cc1 | -66*
CCOC(=O)c1sc(-c2ccc(F)cc2)cc1N | -142*
CCOC(=O)c1sc(NC(=O)CSc2nc3c(cc2C#N)CCCCCC3)c(C#N)c1C | -74*
C#CC[N+](C)(C)CCCCCCCCCC | 75
O=C(NCc1csc(-c2ccccc2)n1)c1ccco1 | -85*
CC(=O)Cc1nsc(Nc2ccc3c(c2)OCCO3)n1 | -125*
Cc1sc2c(c1C)CN(CCN1CCOCC1)CN2C(=O)c1ccccc1 | -82*
C=CCN(c1ccc(C(=O)NCCc2ccccc2)cc1)S(C)(=O)=O | -109*
COc1ccc(-c2ccc(SCC(=O)NCc3ccco3)nn2)cc1 | -78*
CCOC(=O)Cc1csc(-n2sc3ccccc3c2=O)n1 | -89*
Nc1cc2nc[nH]c2cc1N | -100*
Cc1nn(-c2ccccc2Cl)c(Cl)c1/C=N/Nc1nc2ccccc2s1 | 69
Cc1nc(Nc2nc3c(c(=O)[nH]2)CCC3)nc2ccccc12 | 126
O=c1c(Cl)c(N2CCCCC2)cnn1-c1nc2ccccc2[nH]1 | 93
O=C(COc1ccccc1)n1nc(-c2ccc(Cl)cc2)nc1NCc1ccco1 | -132*
Cn1c(SCc2c(Cl)cccc2Cl)nnc1-c1cccs1 | -62*
Cn1c(NCc2cccs2)nc2ccccc21 | -63*
Cc1ccc(Nc2nc3ccccc3s2)cc1 | -171*
CN(C)CCCN(C(=O)c1sc2ccccc2c1Cl)c1nc2ccc(F)cc2s1 | -99*
O=C(NNC(=O)c1ccccc1OCc1ccccc1)c1ccccc1F | -85*
O=C(NNC1=C(C(=O)C(F)(F)F)CCC1)c1cccc(O)c1 | -153*
COc1cccc(NC(=S)NCc2cccs2)c1 | -72*
O=C(N/N=C/C(Br)=C\c1ccccc1)c1ccco1 | -226*
SMILES | aSyn UTR act
CCc1ccc2oc(-c3cc(N=Cc4cccc(OC)c4O)ccc3O)nc2c1 | -146*
Cc1cc(NC(=S)NC(=O)CC(C)C)ccc1Br | -155*
COc1ccc(C2CC(c3ccccc3OC(C)=O)=NN2C(C)=O)cc1 (stereo unspecified) | -79*
Cn1cc(Br)c(C(=O)Nc2ncc(Br)s2)n1 | -147*
Cc1ccnc(NC(=O)CCNC(=O)c2ccc(Cl)cc2)c1 | -110*
O=C(c1ccc(-c2nc3ccccc3s2)s1)N1CCOCC1 | 100
CC(=O)Nc1ccc2nc(N)sc2c1 | -107*
O=C(c1ccc2oc(CCCc3ccccc3)nc2c1)N1CCCC1 | -141*
CCCCOc1ccc(N(CC(=O)NCc2ccccc2)C(=O)c2csnn2)cc1 | -69*
c1ccc(-c2nc(-c3cccnc3)cs2)cc1 | -109*
O=C(COc1ccccc1)Nc1ccc(Cl)cn1 | -114*
C=CCN(C(=O)CSC1=NC(=O)CN1C(C)=O)c1nc(C)c(-c2ccccc2)s1 | -118*
Cc1nc(-c2ccc(Cl)cc2)sc1C1(C)CC(c2ccccc2)=NO1 (stereo unspecified) | -134*
C=CCSc1nnc(-c2ccc(Cl)cc2Cl)o1 | -78*
Cc1ccnc(SCC(=O)c2ccc(Br)cc2)c1C#N | -198*
C=C1C(=O)C=C2CN(C(=O)c3ccccc3)[C@@](Cc3ccc(F)cc3)(C(=O)OC)[C@@H]12 | 56
Cc1ccc(NC(=O)COc2ccc(Br)cc2C)cc1 | -102*
CCn1cnc2cc(NCc3ccccc3Cl)ccc21 | -87*
O=C1C(N2CCOCC2)=C(n2nnc3ccccc32)C(=O)c2ccccc21 | 44
Cc1ccnc(NC(=O)Nc2ccc(F)cc2)c1 | -86*
Cc1ccc(OCCCCCCN2CCNCC2)cc1 | -64*
O=C(Nc1ccc(Br)cc1)Nc1ccccc1Cl | -129*
COc1ccc(-n2ncc3c(NCc4ccccn4)ncnc32)cc1 | -128*
Cc1cc(O)c(C(=O)/C=C/c2ccc(C(C)C)cc2)c(=O)o1 | -129*
c1ccc2c(Oc3ccc4c(c3)OCO4)nncc2c1 | -71*
SMILES | aSyn UTR act
O=C(Nc1ccccc1F)n1ncc2cc(Cl)ccc21 | -73*
O=C(c1cnn(-c2ccccc2)c1)c1cc(F)ccc1O | -163*
O=c1c2ccccc2[nH]c(=S)n1CCc1ccccc1 | -123*
Cc1ccnc(N(C(=O)c2cccs2)C(=O)c2cccs2)c1 | -157*
O=C1CNC(=S)N1c1nc2ccccc2s1 | 41
NC(=O)C1CCN(c2ccc3c(c2)S(=O)(=O)c2ccccc2C3=O)CC1 | -63*
C/C(=N\Nc1nccnc1Cl)c1ccc(O)c(C)c1 | -180*
Cc1cc(C(=O)N/N=C/c2c[nH]c3ccccc23)c(C)o1 | -81*
COc1ccc(-c2cc(C(=O)OCC(=O)NC(C)C)c3ccccc3n2)cc1 | -65*
CCc1ccc(/C=N/N2CCN(c3ccccn3)CC2)cc1 | -108*
COC(=O)c1ccc(N=Nc2ccccc2)cc1 | -132*
O=C(Nc1ccc2ccccc2n1)c1ccccc1Cl | -71*
O=C(/C=C/c1cccs1)Nc1nncs1 | -162*
Brc1ccc(Cn2c(-c3cncs3)nc3ccccc32)cc1 | -112*
